“And” between values parts separate entries of the source, which are not always exact repeats. Equal values may be shown once. Records with an inconclusive call do not appear. Entries that show only a call come without a potency. The source made the active and inactive calls. Calls follow the shape of the dose curve; as a rule, active = well fitted inhibition curve with a large enough effect in the signal ratio in the repeat runs (not every such curve was filed as active); inconclusive = weak or mixed curves, or effect the other way; inactive = no such curve, though single readings can be large or run the other way; the % refers to the signal ratio.
Potency is read from the fitted curve at half-maximal effect.

Chain of Glucocorticoid receptor (Homo sapiens) (P04150 whole entry, looked up): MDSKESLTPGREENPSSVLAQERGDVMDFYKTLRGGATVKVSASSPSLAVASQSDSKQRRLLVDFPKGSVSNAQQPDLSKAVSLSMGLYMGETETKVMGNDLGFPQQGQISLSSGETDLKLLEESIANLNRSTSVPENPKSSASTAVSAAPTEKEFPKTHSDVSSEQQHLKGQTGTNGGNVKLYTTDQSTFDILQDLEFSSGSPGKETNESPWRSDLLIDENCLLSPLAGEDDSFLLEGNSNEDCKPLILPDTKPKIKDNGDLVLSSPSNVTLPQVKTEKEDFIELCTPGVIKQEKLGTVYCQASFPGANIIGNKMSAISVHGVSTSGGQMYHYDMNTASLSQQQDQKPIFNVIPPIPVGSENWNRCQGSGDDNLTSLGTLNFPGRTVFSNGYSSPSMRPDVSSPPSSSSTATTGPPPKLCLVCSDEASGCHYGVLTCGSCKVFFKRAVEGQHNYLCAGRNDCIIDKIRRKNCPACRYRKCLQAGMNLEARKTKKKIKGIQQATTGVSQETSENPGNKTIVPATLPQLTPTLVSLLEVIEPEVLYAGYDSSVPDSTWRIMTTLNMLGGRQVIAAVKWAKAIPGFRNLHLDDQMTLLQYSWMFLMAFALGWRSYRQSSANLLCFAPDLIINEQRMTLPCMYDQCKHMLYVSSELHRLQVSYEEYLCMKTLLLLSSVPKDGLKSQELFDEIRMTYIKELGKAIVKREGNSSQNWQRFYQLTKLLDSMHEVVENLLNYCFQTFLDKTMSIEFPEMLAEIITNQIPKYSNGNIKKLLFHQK

In the test the target is Glucocorticoid receptor (Homo sapiens) (UniProt P04150). The test can be described thus: qHTS assay to identify small molecule antagonists of the glucocorticoid receptor (GR) signaling pathway (AID 720692). The following applies: GR-bla HeLa, beta-lactamase FRET ratio, dexamethasone-stimulated, 18 h; series mostly up to 58.5 µM. In a few lines:
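Inhibition of glucocorticoid signalling is measured in HeLa cells with a GRE-controlled beta-lactamase reporter; cells are co-treated with compound and 5 nM dexamethasone (final) for 18 h before FRET substrate readout.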
For orientation: Quantitative high-throughput screening tests each substance at several concentrations.
Take `Cc1c(Cl)c(=O)oc2cc(OP(=O)(OCCCl)OCCCl)ccc12`: the Potency entry is “inactive”.

As to `O=C(CCl)C(Cl)Cl`, the Potency was 35 µM (active).

In the case of `O=C/C(Cl)=C(/Cl)C(=O)O`, the Potency was 48.9 µM (active) and 49 µM (active).

On to `Clc1ccc(C(c2ccccc2Cl)C(Cl)(Cl)Cl)cc1` (stereo unspecified), for which the Potency is 22 µM (active) and 20.3 µM (active).

Turning to `CC(=O)O[C@H]1CC[C@@]2(C)C(=CC[C@@H]3[C@@H]2CC[C@]2(C)C(=O)CC[C@@H]32)C1`, the Potency entry was “inactive”.

In the case of `CCCN(CC)CC1COC2(CCC(C(C)(C)C)CC2)O1` (stereo unspecified), the Potency result was “inactive”.

For `C[C@]12CC[C@H]3[C@@H](CCC4=CC(=O)CC[C@@]43C)[C@@H]1CC[C@@H]2O`, the Potency is 2.44 µM (active).

With `ClC(Cl)=C(c1ccc(Cl)cc1)c1ccc(Cl)cc1`, the Potency entry was “inactive”.

`CCCCCCCCCCCCBr`: the Potency result is “inactive”.

Turning to `CCCCCCCCCCCCCN1CC(C)OC(C)C1` (stereo unspecified), the Potency entry is “inactive”.

As for `Oc1c(Br)c(Br)c(Br)c(Br)c1Br`, the Potency was 13.9 µM (active).

Take `CC(C)CCCCCCCOP(=O)(Oc1ccccc1)Oc1ccccc1`: the Potency result was “inactive”.

Consider `N#CNC#N`, for which the Potency entry is “inactive”.

Consider `Nc1ccc(Cc2ccc(N)c(Cl)c2)cc1Cl`, for which the Potency is 42.2 µM (active).

Consider `O=c1ssc(Cl)c1Cl`, for which the Potency is 43.6 µM (active).

Regarding `c1ccc(OCC2CO2)cc1` (stereo unspecified), the Potency entry is “inactive”.

The values are drawn from PubChem BioAssay (Tox21).
